# Data reported in the supplement of paper PMC9135407.
# “And” between values parts separate entries of the source, which are not always exact repeats. Identical values can stand only once. Counter-ions that a name gives are not always drawn. The whole screen tested about 5,800 compounds, of which about 620 (11%) showed activity. Only a selection was taken, and actives are over-represented in it overall. Values without a mark were called inactive.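 How the source made its calls: active = score above a cut-off or among the top three wells of a plate; in these data no inactive exceeds 0.85.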
# Test system: primary human hepatic stellate cells (donor 1)
# Assay: scaled lipid accumulation score (0 = DMSO-like, 1 = nortriptyline-like); higher = stronger HSC inactivation (lipid re-accumulation), active = hit call of the paper
# Details: 48 h
# [1] = library stock concentration: 400 uM
# [2] = library stock concentration: 10 mM
# [3] = library stock concentration: 3.33 mM
# [4] = library stock concentration: 1 mM
# [5] = library stock concentration: 2 mM
# [6] = library stock concentration: 80 uM
# [7] = library stock concentration: 5.2 mM
compound,measurement,setting,value
Cn1cc(C2=C(c3c4n(c5ccccc35)CCC(CN)C4)C(=O)NC2=O)c2ccccc21 (configuration not stated) [Bisindoylmaleimide X HCl salt (Ro 31-8425) (0.4 mM)],scaled lipid accumulation score,[1],0.132
Cn1cc(C2=C(c3ccc(Cl)cc3Cl)C(=O)NC2=O)c2ccccc21 [listing 1 of 5 here],scaled lipid accumulation score,[2],1.22 (active)
CCCCn1c2ccc(O)cc2c2c3c(c(-c4ccccc4Cl)cc21)C(=O)NC3=O [Wee1 Inhibitor II],scaled lipid accumulation score,[3],≤ 0
O=C1NC(=O)C(c2cn(CCCO)c3ncccc23)=C1c1cnccn1 [GSK-3b Inhibitor XI],scaled lipid accumulation score,[3],0.065
Cn1cc(C2=C(c3cn(CCCSC(=N)N)c4ccccc34)C(=O)NC2=O)c2ccccc21 [Bisindolylmaleimide IX (mesylate)],scaled lipid accumulation score,[4],≤ 0
Cn1cc(/C=C2\C(=O)Nc3cccnc32)c2ccccc21,scaled lipid accumulation score,[1],≤ -0.005
same,scaled lipid accumulation score,[5],0.002
same,scaled lipid accumulation score,[2],≤ -0.001 and ≤ -0.005
Cn1cc(C2=C(c3cn(CCCSC(=N)N)c4ccccc34)C(=O)NC2=O)c2ccccc21,scaled lipid accumulation score,[6],0.068
same,scaled lipid accumulation score,[1],0.267
same,scaled lipid accumulation score,[5],≤ 0
same,scaled lipid accumulation score,[3],≤ 0
same,scaled lipid accumulation score,[2],0.848
same,scaled lipid accumulation score,library stock concentration: 10.9 mM,0.832
Cn1cc(C2=C(c3c4n(c5ccccc35)CCC(CN)C4)C(=O)NC2=O)c2ccccc21 (configuration not stated) [Bisindoylmaleimide X HCl salt (Ro 31-8425) (2 mM)],scaled lipid accumulation score,[5],≤ 0
Cn1cc(C2=C(c3ccc(Cl)cc3Cl)C(=O)NC2=O)c2ccccc21 [listing 2 of 5 here],scaled lipid accumulation score,[6],0.035
same,scaled lipid accumulation score,[1],≤ -0.009 and 0.379
same,scaled lipid accumulation score,[5],0.225
same,scaled lipid accumulation score,[3],0.555
same,scaled lipid accumulation score,[2],0.564
Cn1cc(C2=C(c3ccc(Cl)cc3Cl)C(=O)NC2=O)c2ccccc21 [listing 3 of 5 here],scaled lipid accumulation score,[5],1.13 (active)
same,scaled lipid accumulation score,[2],1.17 (active)
Cn1cc(C2=C(c3ccc(Cl)cc3Cl)C(=O)NC2=O)c2ccccc21 [listing 4 of 5 here],scaled lipid accumulation score,[2],1.03 (active)
Cn1cc(C2=C(c3c4n(c5ccccc35)CCC(CN)C4)C(=O)NC2=O)c2ccccc21 (configuration not stated) [Bisindoylmaleimide X  HCl salt (Ro 31-8425) (10 mM)],scaled lipid accumulation score,[2],≤ -0.005
"NCCCn1cc(C2=C(c3c[nH]c4ccccc34)C(=O)NC2=O)c2ccccc21 [Bisindolylmaleimide III, Hydrochloride]",scaled lipid accumulation score,[3],≤ 0
Cn1cc(C2=C(c3cn(CCCSC(=N)N)c4ccccc34)C(=O)NC2=O)c2ccccc21 [Ro 31-8220 mesylate],scaled lipid accumulation score,[2],≤ -0.001
Cn1cc(C2=C(c3cn(CCCSC(=N)N)c4ccccc34)C(=O)NC2=O)c2ccccc21 [Ro 31-8220 Mesylate],scaled lipid accumulation score,[3],≤ -0.009
same,scaled lipid accumulation score,[2],0.514
Cn1cc(C2=C(c3ccc(Cl)cc3Cl)C(=O)NC2=O)c2ccccc21 [listing 5 of 5 here],scaled lipid accumulation score,[2],1.37 (active)
Cn1cc(C2=C(c3cn(CCCN)c4ccccc34)C(=O)NC2=O)c2ccccc21 [Bisindolylmaleimide VIII (acetate)],scaled lipid accumulation score,[4],≤ 0
CCCCCCCCCCCCCCCC(=O)OCC [Palmitic Acid ethyl ester],scaled lipid accumulation score,[4],≤ 0
C[N+]1(C)C[C@H](O)C[C@H]1C(=O)[O-] [Betonicine],scaled lipid accumulation score,,≤ 0
CCCCC[C@H](O)/C=C/[C@H]1CCC(=O)[C@@H]1C/C=C\CCCC(=O)O [11-deoxy Prostaglandin E2],scaled lipid accumulation score,[4],0.072
CC[C@H](CO)Nc1nc(NCc2ccccc2O)c2ncn(C(C)C)c2n1 [Olomoucine II],scaled lipid accumulation score,[3],0.299
NC1=N[C@@]2(c3cc(NC(=O)c4ccc(F)cn4)ccc3F)COC[C@H]2CS1,scaled lipid accumulation score,[3],0.012
same,scaled lipid accumulation score,[2],0.209
C[C@]12CCC(=O)C=C1CC[C@@H]1[C@@H]2[C@@H](O)C[C@@]2(C)[C@H]1CC[C@]2(O)C(=O)COP(=O)(O)O [Hydrocortisone phosphate triethylamine],scaled lipid accumulation score,library stock concentration: 3.1 mM,≤ -0.001
CCOc1nc2cccc(C(=O)O)c2n1Cc1ccc(-c2ccccc2-c2noc(=O)[nH]2)cc1 [Azilsartan],scaled lipid accumulation score,[3],≤ 0
same,scaled lipid accumulation score,[2],≤ 0
CCCCC[C@H](O)/C=C/[C@H]1C(=O)C[C@H](O)[C@@H]1C/C=C/CCCC(=O)O [5-trans Prostaglandin D2],scaled lipid accumulation score,[4],≤ 0
COC(=O)C1=C(C)NC(C)=C(C(=O)OCCCN2CCC(c3ccccc3)(c3ccccc3)CC2)[C@@H]1c1cccc([N+](=O)[O-])c1 [(R)-(-)-Niguldipine hydrochloride],scaled lipid accumulation score,[2],≤ -0.006
C=C1C(=O)OC2CC1C(OC(C)=O)C/C(C)=C/CC/C(C)=C/CC[C@]2(C)O (some centres not stated) [Crassin acetate],scaled lipid accumulation score,[2],1.04 (active)
C=C1C(=O)O[C@@H]2/C=C(\C)CC/C=C(\C)CC[C@@H]12 [Costunolide],scaled lipid accumulation score,[3],≤ 0
same,scaled lipid accumulation score,[2],0.163 and ≤ -0.001
C=C1C(=O)O[C@H]2[C@H]1CC/C(C)=C/CC[C@@]1(C)O[C@@H]21 [(-)-Parthenolide],scaled lipid accumulation score,[3],0.099
same,scaled lipid accumulation score,[2],0.534
C=C1C(=O)O[C@H]2[C@H]1CC/C(C)=C/CC[C@@]1(C)O[C@@H]21 [Parthenolide],scaled lipid accumulation score,,0.539
same,scaled lipid accumulation score,[2],0.317 and 0.269
same,scaled lipid accumulation score,library stock concentration: 20.1 mM,0.417
CCCCCCCC/C=C\CCCCCCCCOC[C@H](COP(=O)([O-])OCC[N+](C)(C)C)OC(C)=O,scaled lipid accumulation score,[4],≤ -0.018
CC(=O)NCC(=O)N[C@H](CCC(=O)O)C(=O)O [N-Acetylglycyl-D-glutamic acid],scaled lipid accumulation score,[2],≤ 0
CN(C)CCN1C(=O)c2ccccc2N(C)c2ccccc21 [Dibenzepine HCl],scaled lipid accumulation score,library stock concentration: 6.8 mM,≤ 0
CN(C)CCCN1c2ccccc2CCc2ccc(Cl)cc21 [Clomipramine hydrochloride],scaled lipid accumulation score,library stock concentration: 5.7 mM,0.836
CN(C)CCCN1c2ccccc2CCc2ccccc21 [Imipramine HCl],scaled lipid accumulation score,library stock concentration: 7.1 mM,0.618
CN(C)CCCN1c2ccccc2CCc2ccc(Cl)cc21.Cl [Clomipramine hydrochloride] [listing 1 of 3 here],scaled lipid accumulation score,[2],1.01 (active)
CN(C)CCCN1c2ccccc2CCc2ccc(Cl)cc21,scaled lipid accumulation score,[2],0.755
CN(C)CCCN1c2ccccc2CCc2ccccc21,scaled lipid accumulation score,[2],0.493
CN(C)CCCN1c2ccccc2CCc2ccc(Cl)cc21.Cl [Clomipramine hydrochloride] [listing 2 of 3 here],scaled lipid accumulation score,,0.968 (active)
CN(CCCN1c2ccccc2CCc2ccccc21)CC(=O)c1ccc(Cl)cc1 [Lofepramine],scaled lipid accumulation score,[2],0.323
CN(C)CCCN1c2ccccc2CCc2ccc(Cl)cc21.Cl [Clomipramine hydrochloride] [listing 3 of 3 here],scaled lipid accumulation score,[2],1.31 (active)
CN(C)CCCN1c2ccccc2CCc2ccccc21.Cl [Imipramine hydrochloride],scaled lipid accumulation score,[2],1.1 (active)
CN(CCCN1c2ccccc2CCc2ccccc21)CC(=O)c1ccc(Cl)cc1,scaled lipid accumulation score,[2],0.191
CN(C)CCCN1c2ccccc2CCc2ccccc21 [Imipramine hydrochloride],scaled lipid accumulation score,,0.652
same,scaled lipid accumulation score,library stock concentration: 6.3 mM,0.714
same,scaled lipid accumulation score,[2],0.59
CN(C)CCCN1c2ccccc2CCc2ccc(Cl)cc21 [Clomipramine HCl],scaled lipid accumulation score,[3],0.402
C[C@@H]1CC[C@@]2(OC1)O[C@H]1C[C@H]3[C@@H]4CC=C5C[C@@H](O)CC[C@]5(C)[C@H]4CC[C@]3(C)[C@H]1[C@@H]2C [Diosgenin],scaled lipid accumulation score,[2],≤ -0.027
CCCCCCCCCCCCCCCC(=O)OC[C@@H](O)COP(=O)(O)O [1-Palmitoyl Lysophosphatidic Acid (sodium salt)],scaled lipid accumulation score,[4],0.001
CCCCCCCCCCCCCCCCOC[C@H](CO)SC(C)=O [2-thio-Acetyl MAGE],scaled lipid accumulation score,[4],≤ 0
"CCCCCC/C=C/C=C\CCCCCCCC(=O)O [9(Z),11(E)-Conjugated Linoleic Acid]",scaled lipid accumulation score,[4],0.029
CCCCCNC(=N)N/N=C/c1c[nH]c2ccc(OC)cc12,scaled lipid accumulation score,[2],0.13
CCCCCNC(=N)N/N=C/c1c[nH]c2ccc(OC)cc12 [Tegaserod maleate],scaled lipid accumulation score,[2],≤ -0.027
CCCCCNC(=N)N/N=C/c1c[nH]c2ccc(OC)cc12 [Tegaserod],scaled lipid accumulation score,[2],≤ -0.027
Cc1cc(-c2ccc(/N=N/c3ccc4c(S(=O)(=O)O)cc(S(=O)(=O)O)c(N)c4c3O)c(C)c2)ccc1/N=N/c1ccc2c(S(=O)(=O)O)cc(S(=O)(=O)O)c(N)c2c1O,scaled lipid accumulation score,[2],0.033
CCCCC[C@H](O)/C=C/[C@@H]1[C@H](C/C=C\CCCC(=O)O)[C@H](O)C[C@H]1O [8-iso Prostaglandin F2.beta.],scaled lipid accumulation score,[4],0.004
CN(C)CCCN1c2ccccc2CCc2ccc(Cl)cc21.Cl [Clomipramine HCl],scaled lipid accumulation score,[2],0.83 (active)
CC[N+]1(C)C2CCC1CC(OC(=O)C1CCC(C(=O)OC3CC4CCC(C3)[N+]4(C)CC)(c3ccccc3)c3ccccc31)C2 (stereo not drawn) [beta- Belladonnine dichloroethylate],scaled lipid accumulation score,,≤ 0
Cc1c(C(N)=O)cc([N+](=O)[O-])cc1[N+](=O)[O-] [Dinitolmide],scaled lipid accumulation score,[3],≤ 0
same,scaled lipid accumulation score,[2],≤ -0.001 and ≤ -0.027
NC1CONC1=O (racemic) [DL-Cycloserine],scaled lipid accumulation score,[2],≤ 0
COc1cc2nc(N3CCN(C(=O)C4COc5ccccc5O4)CC3)nc(N)c2cc1OC (configuration not stated) [Doxazosin mesylate],scaled lipid accumulation score,,≤ 0
same,scaled lipid accumulation score,library stock concentration: 4.4 mM,0.151
same,scaled lipid accumulation score,[2],0.85
COc1cc2nc(N(C)CCCNC(=O)C3CCCO3)nc(N)c2cc1OC (configuration not stated) [Alfuzosin hydrochloride],scaled lipid accumulation score,,≤ 0
same,scaled lipid accumulation score,[2],0.274
COc1cc2nc(N3CCN(C(=O)c4ccco4)CC3)nc(N)c2cc1OC [Prazosin HCl],scaled lipid accumulation score,[7],0.728
COc1cc2nc(N3CCN(C(=O)c4ccco4)CC3)nc(N)c2cc1OC [Prazocin],scaled lipid accumulation score,library stock concentration: 13 mM,1.03 (active)
COc1cc2nc(N3CCN(C(=O)C4CCCO4)CC3)nc(N)c2cc1OC (configuration not stated) [Terazosin hydrochloride],scaled lipid accumulation score,,≤ 0
same,scaled lipid accumulation score,[2],≤ -0.006
COc1cc2nc(N(C)CCCNC(=O)C3CCCO3)nc(N)c2cc1OC (configuration not stated) [Alfluzocin],scaled lipid accumulation score,[2],0.025
COc1cc2nc(N3CCN(C(=O)c4ccco4)CC3)nc(N)c2cc1OC.Cl [Prazosin hydrochloride],scaled lipid accumulation score,[2],1.35 (active)
COc1cc2nc(N3CCN(C(=O)C4COc5ccccc5O4)CC3)nc(N)c2cc1OC (configuration not stated) [Doxazosin Mesylate],scaled lipid accumulation score,[3],≤ 0
same,scaled lipid accumulation score,[2],0.473
COc1cc2nc(N3CCN(C(=O)C4CCCO4)CC3)nc(N)c2cc1OC (configuration not stated) [Terazosin HCl],scaled lipid accumulation score,[3],≤ 0
same,scaled lipid accumulation score,[7],0.009
same,scaled lipid accumulation score,[2],≤ 0
COc1cc2nc(N3CCN(C(=O)C4CCCO4)CC3)nc(N)c2cc1OC (configuration not stated) [Terazosin],scaled lipid accumulation score,library stock concentration: 9.6 mM,≤ 0
same,scaled lipid accumulation score,[2],0.162
COc1cc2nc(N(C)CCCNC(=O)C3CCCO3)nc(N)c2cc1OC (configuration not stated) [Alfluzosin],scaled lipid accumulation score,library stock concentration: 5.1 mM,≤ 0
COc1cc2nc(N(C)CCCNC(=O)C3CCCO3)nc(N)c2cc1OC (configuration not stated) [Alfuzosin HCl],scaled lipid accumulation score,[3],≤ 0
same,scaled lipid accumulation score,[2],≤ 0
COc1cc2nc(N3CCN(C(=O)c4ccco4)CC3)nc(N)c2cc1OC [Prazosin],scaled lipid accumulation score,[2],1 (active)
COc1cc2nc(N(C)CCCNC(=O)C3CCCO3)nc(N)c2cc1OC (configuration not stated),scaled lipid accumulation score,[2],≤ 0
COc1cc2nc(N3CCN(C(=O)c4ccco4)CC3)nc(N)c2cc1OC [Prazosin hydrochloride],scaled lipid accumulation score,,0.676
same,scaled lipid accumulation score,library stock concentration: 4.8 mM,0.682
same,scaled lipid accumulation score,[2],0.361 and 0.672
COc1cc2nc(N3CCN(C(=O)C4COc5ccccc5O4)CC3)nc(N)c2cc1OC (configuration not stated) [Doxazosin],scaled lipid accumulation score,[2],0.539
